The list is not random: actives were taken first. Their share in the collection is about 21%.
Pf growth 48h – P. falciparum growth inhibition at 48 hours (one generation). P. falciparum luciferase growth in erythrocytes, 48 h. hit rate 5.9% among 310,000. Potency, µM (series often up to 28.7 µM), most hits filed as inhibitors. AID 504832
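Luciferase-expressing P. falciparum in infected erythrocytes (2% hematocrit, 0.1% parasitemia final) in RPMI 1640/0.5% Albumax were exposed to compound for 48 hours at 37 C, 5% CO2; growth read as luminescence.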
CHX counter – counter-screen hit for Shiga toxin inhibitors, cycloheximide. max response, %. cell reporter, cycloheximide protein synthesis inhibition counterscreen. AID 2314. hit rate 12% among 300,000; in the data active = max response mostly above about 13%, no sharp cut-off; inactive = mostly below about 14%; note: read at 38.3 µM for the half of the compounds with a filed dose
Shiga inhibitor – blocks Shiga toxin action in Vero cells. Vero cells, Shiga toxin protein synthesis inhibition reporter. inhibition, % at 38.7 µM. hit rate 9.2% among 290,000. AID 2315; in the data active = inhibition mostly above about 28%, no sharp cut-off; inactive = mostly below about 43%
Sm TGR inh – S. mansoni TGR enzyme inhibition. Potency, µM (series often up to 114 µM), actives largely listed as inhibitors. AID 485364. Q962Y6. hit rate 3% among 360,000. purified TGR, DTNB reduction, TNB absorbance 405 nm; note: nearly all actives have a fitted effect of over 60% in size
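Kinetic colorimetric format: TGR-catalysed, NADPH-driven DTNB reduction monitored via TNB absorbance. Enzyme dispensed at 20 nM; compound exposure 15 min at room temperature before reaction start.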
NS1 inh – inhibitors of influenza NS1 protein function | Potency, µM (highest dose often 46.1 µM) | hit rate 0.4% among 270,000; calls by dose curve; note: actives are rising curves; nearly all actives have a fitted effect of over 50% in size
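OD600 was taken as the measure of yeast growth restored by compound in an NS1-expressing S. cerevisiae strain. Cells had been washed out of glucose medium and diluted 1:100 into galactose -URA medium, pH 6.0.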
Pf growth 96h – inhibits malaria parasite growth, 96 h; P. falciparum luciferase reporter growth, 96 h; Potency, µM (top dose mostly 28.7 µM), actives largely listed as inhibitors; hit rate 6.9% among 320,000; AID 504834
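Compounds incubated with erythrocytes infected by luciferase-expressing P. falciparum (2% hematocrit, 0.05% parasitemia final) for 96 hours, 37 C in 5% CO2. Growth inhibition scored as decreased luciferase luminescence.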
Numbers stand for hits; i = inactive; ? = inconclusive; nt = no result shown; [ ] = dose if it differs, or a comment. Unless noted, calls come from the whole dose curve; as a rule, active = well fitted curve in the direction sought with a large enough effect; inconclusive = small, poorly fitted or top-dose-only effect, or another doubt; inactive = no such curve, though single readings can be large; an effect the other way counts as inactive or inconclusive.

SMILES	Pf growth 48h	CHX counter	Shiga inhibitor	Sm TGR inh	NS1 inh	Pf growth 96h
Clc1ccc(-c2cc(C3CCNCC3)[nH]n2)cc1	?	i	i	i	nt	?
CCCc1cc(C(N)=O)c(NC(=O)c2ccoc2C)s1	i	i	i	i	i	nt
CCCCC1CCC(C(=O)NCc2ccc3c(c2)OCO3)CC1 (centres undefined)	nt	i	i	i	i	i
Cc1csc(NC(=O)C2CC(=O)N(c3ccc4c(c3)OCCO4)C2)n1 (centres undefined)	i	nt	nt	i	nt	?
O=C(CSc1ncccn1)NCc1ccc2c(c1)OCO2	i	i	25	i	i	?
O=C(Nc1cccc(C(=O)Nc2ccc(Cl)cn2)c1)c1ccccc1	i	i	i	i	i	?
COc1ccc(C(=O)CSC2=C(C#N)C3(CCCCC3)C(C#N)=C(N)N2)cc1	12µM	i	i	i	i	i
O=S(=O)(Oc1ccccc1/C=N/n1cnnc1)c1ccccc1	i	i	i	nt	i	12µM
O=P(O)(O)O[C@@H]1O[C@H](CO)[C@@H](O)[C@H](O)[C@@H]1O	nt	nt	nt	nt	i	nt
O=C(COc1cccc2cccnc12)Nc1ccccc1	i	34	i	i	nt	i
COc1cccc(C(=O)Nc2ccc3c(c2)CCCN3C(=O)c2cccs2)c1OC	?	26	49	i	i	i
CCn1ncc(/C=N/NS(=O)(=O)c2ccc(Cl)cc2)c1C	i	i	i	i	i	i
COc1ccc(CNC(=O)CN2N=C(c3ccccc3)CCC2=O)c(OC)c1	nt	nt	nt	i	nt	nt
O=C(O)C1CSCN1S(=O)(=O)c1cccc2nsnc12 (centres undefined)	i	i	i	45µM	i	i
CC1=C(C(=O)OCC2CCCO2)C(c2cccc(C(F)(F)F)c2)C2=C(CC(c3ccco3)CC2=O)N1 (centres undefined)	13.1µM	i	i	i	i	nt
O=C(NCC(=O)N1CCN(Cc2ccccc2)CC1)c1ccc(Br)cc1	i	i	i	i	i	i
N/C(=N\OC(=O)Cc1cccs1)c1cccc([N+](=O)[O-])c1	i	25.6	43.9	i	i	?
Oc1ccccc1/C=N/Nc1ccnc(SCc2ccccc2)n1	10.4µM	23.9	i	i	?	1.85µM
Cc1ccccc1C(=O)N1CCC(C(=O)NC2CCCC2)CC1	i	i	i	i	i	i
COc1ccc(C(=O)Nn2cnnc2)cc1OC	i	i	i	i	i	i
CCCc1cc(C(=O)Nc2cccnc2)no1	nt	72	89	i	i	?
CCc1ccc2nc(N(CCCN(C)C)C(=O)c3ccc(C(=O)c4ccccc4)cc3)sc2c1	?	i	i	i	i	15µM
CC(=O)Nc1cccc(NC(=O)C2CC(=O)N(C3CCCCC3)C2)c1 (centres undefined)	i	i	i	i	i	i
O=C(Nc1nc2c(s1)CN(Cc1ccccc1)CC2)c1cccc(S(=O)(=O)N2CCc3ccccc32)c1	?	i	i	i	i	8.3µM
O=C(/C=C/c1ccc(O)c(O)c1)O[C@H](Cc1ccc(O)c(O)c1)C(=O)O	i	i	i	3.2µM	5.6µM	i
SMILES	Pf growth 48h	CHX counter	Shiga inhibitor	Sm TGR inh	NS1 inh	Pf growth 96h
Cc1nc2cc(NC(=O)c3ccc(N4C(=O)CCC4=O)cc3)ccc2s1	?	i	i	i	nt	i
Cc1ccccc1C1=NCC(=O)N(CC(=O)NCc2ccco2)c2sc3c(c21)CCCC3	?	15.0	i	i	i	i
CC(C)C(C)NC(=O)CSc1nc2scc(-c3ccco3)c2c(=O)n1-c1ccccc1 (centres undefined)	11.7µM	i	i	25.1µM	i	nt
CC(=O)c1cccc(NC(=S)NCCc2ccc(F)cc2)c1	i	i	i	?	i	i[1.15 µM]
CCOc1ccc2nc(SCC(=O)Nc3ccc4c(c3)OCCO4)[nH]c2c1	i	i	i	i	i	nt
COc1ccc(NC(=O)n2ncc3c(C)cccc32)cc1	i	59	128	i	i	i
O=C(NCc1ccccc1Cl)c1cc(=O)[nH]c2ccc(S(=O)(=O)N3CCCCC3)cc12	nt	nt	nt	i	nt	nt
CC(=O)c1cccc(NC(=O)CSc2nc3ccccc3nc2Cc2ccc(F)cc2)c1	nt	nt	nt	i	nt	nt
Cc1cc(C)c(S(=O)(=O)N/N=C/c2ccc3c(c2)OCO3)c(C)c1	i	14.2	i	i	i	i
COc1ccc(NCc2ccccc2-c2nnc(-c3ccccc3)o2)cc1Cl	nt	nt	nt	i	nt	nt
O=C(COC(=O)c1cc[n+]([O-])cc1)Nc1ccc([N+](=O)[O-])cc1Cl	i	i	i	i	nt	i
S=C(NCc1ccc(Cl)cc1Cl)Nc1ccccc1	?	i	i	i	i	i
COc1ccc(/C=N/n2c(-c3n[nH]c4c3CCC4)n[nH]c2=S)cc1	i	i	i	i	i	?
COc1cccc(OC)c1C(=O)NC(=S)Nc1ccc2oc(=O)ccc2c1	3.29µM	i	i	i	i	1.85µM
O=C(Nc1ccc(Cl)c(-c2nc3ccccc3[nH]2)c1)c1ccc2c(c1)OCO2	i	19.8	i	i	?	?
CN=c1scc(-c2cccs2)n1/N=C/c1ccccc1O	i	i	i	i	i	i
CCN(CC)S(=O)(=O)c1ccc2oc(C(=O)NCC3COc4ccccc4O3)c(C)c2c1 (centres undefined)	10.4µM	i	i	i	?	?
COc1ccc(OC)c(Cc2nnc(CCC(=O)NCc3nc4ccccc4s3)o2)c1	i	i	i	i	i	7.4µM
C#CCN1C(=O)S/C(=C/c2cc(C)n(CC)c2C)C1=O	i	74	103	i	i	i
Cc1ccccc1C(=O)Nc1ccc2c(c1)CCCN2C(=O)c1cccs1	i	i	i	i	i	?
CC1=CC(=O)C(C(C)C)=C/C1=C(\c1cc(C(C)C)c(OP(=O)(O)O)cc1C)c1ccccc1C(=O)O	i	i	i	i	i	?
COc1ccc(-c2nn(-c3ccccc3)cc2C(=O)N2CCN(S(=O)(=O)c3ccccc3C#N)CC2)cc1	?	nt	nt	i	nt	9.28µM
CC1(OC(=O)C2CCCC2)C(=O)C=C2C=C(c3ccsc3)N(Cc3ccco3)C=C2C1=O (centres undefined)	11.7µM	i	i	25.1µM	i	13.1µM
CCN(CC)CCNC(=O)Nc1ccc2c(c1)N(Cc1ccccc1)C(=O)c1ccccc1S2	nt	nt	nt	i	nt	nt
CCCN1CCC(NC(=O)Cc2cccc(C)c2)CC1	i	i	i	i	i	?
Cc1cccc(-c2cc3nc(-c4ccccc4)cc(=O)n3[nH]2)c1	i	21.3	i	i	i	i
CCN(CC)S(=O)(=O)c1cccc(C(=O)Nc2nc3cc4c(cc3s2)OCCO4)c1	nt	i	i	i[11.4 µM]	i	i
O=C(Nc1cccc2nsnc12)c1cccs1	i	35	99	i	i	?

Bioassay records as filed in PubChem.
